We go through 17 compounds from PubChem BioAssay (NCATS).

Records with an inconclusive call do not appear. Values without a mark were called inactive. The source made the active and inactive calls. Calls come from the whole dose curve; as a rule, active = well fitted inhibition curve with a large enough effect; inconclusive = small, poorly fitted or top-dose-only effect; inactive = no such curve, though single readings can be large or run the other way.
% is set by controls: 0 for no effect and ±100 for the full control effect; potency is the fitted concentration of half-maximal effect.

The assay can be described thus: HTS Assay for Allosteric Antagonists of the Human D2 Dopamine Receptor: Hit Validation in HTRF (AID 624455).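 Note: stable D1 dopamine receptor cell line scored for blocking the D1 response.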 The settings on record: Cells stably expressing D1 dopamine receptor, inhibition mode; series mostly up to 46.1 µM; activity, negative = inhibition: at the top concentration. The method, boiled down: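 Hits were examined in an HTRF assay using cells stably expressing the D1 dopamine receptor, scoring inhibition of the D1-mediated response. The preceding primary screen tracked calcium flux after an EC80 dopamine addition in force-coupled, inducible Hek293 Trex D2 cells.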
As for `CNc1ncnc2c1ncn2[C@@H]1O[C@H](CO)[C@@H](O)[C@H]1O`, the “activity, negative = inhibition” value is 2.46%.

Turning to `N#C/C(=C\c1ccc(O)c(O)c1)C(=O)NCc1ccccc1`, the “activity, negative = inhibition” value is 1.27%.

As for `O=C(O)/C=C/C(O)c1ccc(Cl)cc1` (configuration not stated), the “activity, negative = inhibition” value is 3.35%.

As to `CC(COc1ccc(/C=C/c2ccccc2)cc1)[N+](C)(C)C` (configuration not stated), the “activity, negative = inhibition” value is 7.41%.

In the case of `Oc1ccc(C2CNCc3sccc32)cc1O` (configuration not stated), the Potency was 146 nM (active).

Consider `CC(C)NCC(O)COc1cccc2ccccc12` (configuration not stated), for which the “activity, negative = inhibition” value was 1.95%.

Regarding `CN1CCc2cc(NC(=O)Nc3cccnc3)ccc21`, the “activity, negative = inhibition” value is 10.2%.

Turning to `CCCCCCCCCCCCCCCCCC(=O)NCC(COP(=O)([O-])OCC[N+](C)(C)C)OCC` (configuration not stated), the “activity, negative = inhibition” value is -5.43%.

Regarding `CCOC(=O)C1=C(C)NC(C)=C(C(=O)OCC)C1c1c(F)c(F)c(F)c(F)c1F`, the “activity, negative = inhibition” value was 2.12%.

In the case of `Nc1nc(SCc2ccc([N+](=O)[O-])cc2)c2ncn([C@@H]3O[C@H](CO)[C@@H](O)[C@H]3O)c2n1`, the “activity, negative = inhibition” value is -12.9%.

In the case of `O=C(O)[C@@H]1C[C@H](C(=O)O)N1`, the “activity, negative = inhibition” value was -6.79%.

With `C[N+](C)(C)CCOP(=O)(O)OP(=O)([O-])OC[C@H]1O[C@@H](n2ccc(N)nc2=O)[C@H](O)[C@@H]1O`, the “activity, negative = inhibition” value is -8.41%.

Regarding `O=C(O)c1cc([N+](=O)[O-])ccc1NCCCc1ccccc1`, the “activity, negative = inhibition” value is 9.66%.

Consider `Ic1ccc(N2CCN(Cc3c[nH]c4ncccc34)CC2)cc1`, for which the “activity, negative = inhibition” value is -9.32%.

Take `CN1CC(=O)N/C1=N/C(=O)Nc1cccc(Cl)c1`: the “activity, negative = inhibition” value was -4.13%.

Consider `CCNC(=O)[C@H]1O[C@@H](n2cnc3c(N)nc(NCCc4ccc(CCC(=O)O)cc4)nc32)[C@H](O)[C@@H]1O`, for which the Potency was 5170 nM (active).

Regarding `NC(=S)c1ccc[n+]([C@@H]2O[C@@H](COP(=O)([O-])OP(=O)(O)OC[C@H]3O[C@@H](n4cnc5c(N)ncnc54)[C@H](OP(=O)(O)O)[C@@H]3O)C(O)C2O)c1` (some centres not stated), the “activity, negative = inhibition” value is -5.43%.
